Measured values published in PubChem BioAssay AID1159580 (chemical genetic matrix, 2015).
Values joined by “and” are separate entries in the source; they are usually repeats but may differ in a detail not shown here. Equal entries are not always repeated. The campaign covered roughly 5,500 compounds. About 2,000 (36%) were called active. Roughly 18% stayed inconclusive and do not appear here. Rule as the data show it: active = normalized growth mostly below about 0.91 (no sharp cut-off); inconclusive = no clear call, values can overlap the other calls; inactive = mostly above about 0.92. The list shows a part of the results.

Assay: chemical genetic growth profiling, strain panel (AID 1159580);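 also: tested at 20 µM; growth read once vehicle control cultures reached saturation at 30 °C; 1 = growth at the plate median or of vehicle wells; lower values mean less growth of the strain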
Conditions: S. cerevisiae deletion strains, growth OD

Measured: normalized growth

C[C@@H]1CC[C@@]2(OC1)O[C@H]1CC3C4CC[C@H]5C[C@@H](O)CC[C@]5(C)C4CC[C@]3(C)[C@H]1[C@@H]2C (stereo not given in full)
inactive: locus YAL013W, strain DEP1, active compounds read low 0.985 | locus YAL021C, strain ccr4, active compounds read low 1.02 | locus YAL026C, strain drs2, active compounds read low 1.01 | locus YAL030W, strain snc1, active compounds read low 0.994 | locus YBL061C, strain skt5, active compounds read low 1 | locus YBR009C, strain hhf1, active compounds read low 0.99 | locus YBR021W, strain FUR4, active compounds read low 1.11 | locus YBR023C, strain chs3, active compounds read low 1 | locus YBR171W, strain sec66, active compounds read low 0.994 | locus YBR229C, strain ROT2, active compounds read low 0.988 | locus YBR231C, strain swc5, active compounds read low 0.988 | locus YBR279W, strain paf1, active compounds read low 0.996 | locus YCL011C, strain gbp2, active compounds read low 0.994 | locus YCL016C, strain dcc1, active compounds read low 0.998 | locus YCL029C, strain bik1, active compounds read low 0.978 | locus YCL061C, strain MRC1, active compounds read low 0.987 | locus YCL069W, strain vba3, active compounds read low 1 | locus YCR088W, strain abp1, active compounds read low 0.986 | locus YDL005C, strain med2, active compounds read low 0.999 | locus YDL035C, strain GPR1, active compounds read low 1.02 | locus YDL040C, strain nat1, active compounds read low 0.998 | locus YDL074C, strain BRE1, active compounds read low 1 | locus YDL101C, strain DUN1, active compounds read low 0.983 | locus YDL134C, strain PPH21, active compounds read low 0.972 | locus YDL185W, strain tfp1, active compounds read low 0.954 | locus YDL192W, strain arf1, active compounds read low 0.978 | locus YDR001C, strain nth1, active compounds read low 0.997 | locus YDR069C, strain doa4, active compounds read low 0.993 | locus YDR101C, strain arx1, active compounds read low 1.01 | locus YDR137W, strain rgp1, active compounds read low 1 | locus YDR159W, strain sac3, active compounds read low 1 | locus YDR162C, strain NBP2, active compounds read low 0.994 | locus YDR195W, strain ref2 0.989 | locus YDR297W, strain sur2, active compounds read low 0.988 | locus YDR318W, strain mcm21, active compounds read low 0.977 | locus YDR334W, strain swr1, active compounds read low 0.993 | locus YDR335W, strain msn5, active compounds read low 0.996 | locus YDR388W, active compounds read low 0.981 | locus YDR392W, strain spt3, active compounds read low 0.981 | locus YDR502C, strain sam2, active compounds read low 0.992 | locus YEL003W, strain gim4, active compounds read low 0.994 | locus YEL037C, strain rad23, active compounds read low 0.989 | locus YEL061C, strain CIN8 (second series), active compounds read low 0.992 | locus YER015W, strain faa2, active compounds read low 0.996 | locus YER016W, strain bim1, active compounds read low 0.998 | locus YER110C, active compounds read low 0.969 | locus YER111C, strain swi4, active compounds read low 0.994 | locus YER155C, strain BEM2 (second series), active compounds read low 0.977 | locus YER155C, strain BEM2, active compounds read low 0.999 | locus YER167W, strain BCK2, active compounds read low 0.997 | locus YFR010W, strain ubp6, active compounds read low 1 | locus YGL078C, strain dbp3, active compounds read low 0.956 | locus YGL086W, strain mad1, active compounds read low 0.993 | locus YGL167C, strain pmr1, active compounds read low 0.999 | locus YGL173C, strain kem1, active compounds read low 0.998 | locus YGL227W, strain vid30, active compounds read low 0.987 | locus YGL240W, strain doc1, active compounds read low 1.01 | locus YGL248W, strain PDE1, active compounds read low 0.988 | locus YGL253W, strain hxk2, active compounds read low 1 | locus YGR135W, strain pre9, active compounds read low 0.941 | locus YGR252W, strain gcn5, active compounds read low 1 | locus YHR013C, strain ard1, active compounds read low 0.988 | locus YHR027C, strain rpn1, active compounds read low 0.992 | locus YHR030C, strain SLT2, active compounds read low 0.985 and 1 | locus YHR079C, strain IRE1 (second series), active compounds read low 0.987 | locus YHR079C, strain IRE1, active compounds read low 0.993 | locus YHR094C, strain hxt1, active compounds read low 0.97 | locus YHR129C, strain ARP1, active compounds read low 0.991 | locus YHR142W, strain chs7, active compounds read low 1.03 | locus YHR200W, strain rpn10, active compounds read low 0.997 | locus YIL066C, strain RNR3, active compounds read low 1 | locus YIL073C, strain SPO22, active compounds read low 0.892 | locus YIL125W, strain kgd1, active compounds read low 0.979 | locus YIR030C, strain dcg1, active compounds read low 0.977 | locus YJL092W, strain hpr5, active compounds read low 0.99 | locus YJL095W, strain BCK1 (second series), active compounds read low 0.989 | locus YJL095W, strain BCK1, active compounds read low 0.979 and 0.99 | locus YJL115W, strain asf1, active compounds read low 0.976 | locus YJL129C, strain trk1, active compounds read low 0.977 | locus YJL134W, strain LCB3, active compounds read low 0.993 | locus YJL154C, strain vps35, active compounds read low 0.99 | locus YJL164C, strain tpk1, active compounds read low 0.996 | locus YJL166W, strain qcr8, active compounds read low 0.989 | locus YJL168C, strain set2, active compounds read low 0.977 | locus YJL187C, strain SWE1 (second series), active compounds read low 0.977
